Assay [1] in a line: small molecules captured by biotinylated probe aFSTL3 – biochemical, small-molecule microarray, fluorescence 635/667, stem cell growth factor project, primary screen (AID 1064).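 Further: measures binding of the biotinylated anti-FSTL3 antibody to printed compounds.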 Conditions: higher = more signal.
Assay [2] in a line: binders from COS7 lysate, DM2A8 probe, primary screen, torsin A project, cell lysate, small-molecule microarray, fluorescence 635/667 (AID 1065). Conditions: higher = more signal, COS7 lysate expressing mutant human TOR1A.
A short description of assay [3]: small molecules captured by biotinylated probe aFGF2 – biochemical, small-molecule microarray, fluorescence 635/667, stem cell growth factor project, primary screen (AID 1067).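 Further: measures binding of biotinylated aFGF2 protein to printed compounds on slides; z-score merges feature fluorescence and signal-to-noise across triplicate slides.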 The conditions noted are these: higher = more signal.
Assay [4] is described as follows: small molecules captured by biotinylated probe aFGF10 – biochemical, small-molecule microarray, fluorescence 635/667, stem cell growth factor project, primary screen (AID 1071).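 Further: score merges 667 nm spot intensity and signal to noise from triplicate slides.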 Conditions: higher = more signal.
In assay [5] the target is Neurogenic locus notch homolog protein 2 (Homo sapiens) (UniProt Q04721). Briefly: small molecules binding Notch2 protein – biochemical, small-molecule microarray, 635 nm fluorescence, stem cell growth factors, primary screen (AID 1073). Conditions: higher = more signal.
Assay [6] addresses Pro-neuregulin-1, membrane-bound isoform (Homo sapiens) (UniProt Q02297). The experiment in a line: small molecules binding neuregulin-1 protein – biochemical, small-molecule microarray, fluorescence 635/667, psychiatric disease protein project, primary screen (AID 1075).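 Further: score combines 667 nm spot fluorescence with signal to noise.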 Conditions: NRG1 binding, 635 nm fluorescence, higher = more signal.
Assay [7] deals with Neuregulin-1 EGF-like domain. The experiment in a line: small molecules binding NRG1 EGF domain – biochemical, small-molecule microarray, 635 nm fluorescence, primary screen (AID 1081).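 Further: binding of the protein to compounds printed on small-molecule microarray slides.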 Conditions: higher = more signal.
The nature of assay [8]: FRG1 expression reporter modulators in myotubes – cell-based, C2C12 myotubes, firefly/Renilla luciferase, luminescence, FRG1 inhibition for FSHD, primary screen (AID 1084). The conditions noted are these: FRG1 promoter luciferase, higher = more signal, called active from +8 up or from −8 down.
Assay [9] in a line: small molecules captured by biotinylated probe aFST – biochemical, small-molecule microarray, fluorescence 635/667, stem cell growth factor project, primary screen (AID 1086).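 Further: score merges 667 nm fluorescence with signal-to-noise of each printed compound spot.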 Conditions: higher = more signal.
Assay [10] is described as follows: binders of probe aHhip on microarray, primary screen, stem cell growth factor project, biochemical, small-molecule microarray, fluorescence 635/667 (AID 1087).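 Further: score merges spot fluorescence at 667nm with spot signal to noise ratio.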 The conditions noted are these: higher = more signal.
The test system of assay [11] is PRMT1 (protein arginine N-methyltransferase 1). Briefly: small molecules binding arginine methyltransferase PRMT1 – biochemical, small-molecule microarray, 635 nm fluorescence, primary screen (AID 1088).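 Further: binding of Prmt1 protein to compounds spotted on small-molecule microarray slides.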 Conditions: higher = more signal.
The nature of assay [12]: growth effects on S. cerevisiae YJM789 – YJM789 clinical isolate, OD600, 24 h, basal, primary screen (AID 1089).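 Further: growth of clinical yeast isolate S. cerevisiae YJM 789 seeded 1000 cells per well; test concentration not given here.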 Conditions: higher = more signal, called active from +8 up or from −8 down.
Assay [13] can be described thus: S. pombe growth modifiers, basal conditions – strain 972, OD600, 24 h, no modulator, primary screen (AID 1090).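 Further: basal condition with compound alone and no growth modifier present; test concentration not given here.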 The conditions noted are these: S. pombe 972 growth, higher = more signal, called active from +8 up or from −8 down.
Assay [14] in a line: budding yeast growth modifiers under rapamycin – strain BY4716, OD600, 96 h, primary screen (AID 1091). Further: test concentration not given here. Conditions: S. cerevisiae BY4716 + rapamycin, higher = more signal, called active from +8 up or from −8 down.
Assay [15] addresses Torsin-1A-interacting protein 2 (Homo sapiens) (UniProt Q8NFQ8). The experiment in a line: small molecules binding lysate-expressed LULL1 – cell lysate, human LULL1 lysate, 635/667 nm fluorescence, primary screen (AID 1092).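 Further: probe is lysate of COS7 cells overexpressing human LULL1; score merges per-feature 667 nm fluorescence with signal-to-noise.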 The conditions noted are these: small-molecule microarray, hLULL1 lysate binding, 635 nm fluorescence; higher = more signal.
Assay [16] is described as follows: optical density change of DRC41 E. coli – strain DRC41, OD650, 24 h, E. coli filamentation project, primary screen (AID 1093).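 Further: MC1000 strain lacking acrAB efflux and sulA so SOS filamentation is blocked; test concentration not given here.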 Conditions: E. coli DRC41 growth, higher = more signal, called active from +8 up or from −8 down.
Assay [17] is described as follows: probe aLefty2 binding to arrayed compounds – biochemical, biotinylated probe, 635/667 nm fluorescence, primary screen (AID 1094).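 Further: score merges spot fluorescence near 667 nm with spot signal-to-noise ratio.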 Conditions: small-molecule microarray, higher = more signal.
In assay [18] the test system is Noggin (protein binding on small-molecule microarray). Briefly: small molecules binding Noggin protein – biochemical, 635/667 nm fluorescence, primary screen (AID 1095).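 Further: score merges 667 nm feature fluorescence with signal to noise over triplicate slides.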 Conditions: 635 nm fluorescence, higher = more signal.
Assay [19] addresses Neurogenic locus notch homolog protein 3 (Homo sapiens) (UniProt Q9UM47). The experiment in a line: small molecules binding NOTCH3 protein – biochemical, 635/667 nm fluorescence, primary screen (AID 1096). The conditions noted are these: small-molecule microarray, 635 nm fluorescence, higher = more signal.
Assay [20] can be described thus: probe aEGFR binding to arrayed compounds – biochemical, biotinylated probe, 635/667 nm fluorescence, primary screen (AID 1097).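 Further: probe is a biotinylated anti-EGFR antibody binding compounds printed on slides; score combines fluorescence near 667 nm and signal to noise of each spot.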 The conditions noted are these: small-molecule microarray, higher = more signal.

Calls of active or inactive are those of the source.

Torsin-1A-interacting protein 2 (Homo sapiens), sequence (Q8NFQ8 whole entry, looked up): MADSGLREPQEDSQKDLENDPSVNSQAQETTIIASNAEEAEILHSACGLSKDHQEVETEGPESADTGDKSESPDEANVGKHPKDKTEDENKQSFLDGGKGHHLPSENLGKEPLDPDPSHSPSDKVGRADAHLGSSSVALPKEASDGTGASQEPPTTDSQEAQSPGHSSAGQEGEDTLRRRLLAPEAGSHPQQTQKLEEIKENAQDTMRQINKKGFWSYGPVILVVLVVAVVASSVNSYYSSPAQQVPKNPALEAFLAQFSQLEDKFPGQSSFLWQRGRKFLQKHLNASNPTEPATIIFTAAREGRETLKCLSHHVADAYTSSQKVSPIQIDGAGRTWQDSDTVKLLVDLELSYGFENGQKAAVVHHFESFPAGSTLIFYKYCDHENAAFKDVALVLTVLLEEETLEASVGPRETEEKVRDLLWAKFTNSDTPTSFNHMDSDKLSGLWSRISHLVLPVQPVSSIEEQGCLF
Pro-neuregulin-1, membrane-bound isoform (Homo sapiens), sequence (Q02297 whole entry, looked up, the tested form may be a part, canonical isoform): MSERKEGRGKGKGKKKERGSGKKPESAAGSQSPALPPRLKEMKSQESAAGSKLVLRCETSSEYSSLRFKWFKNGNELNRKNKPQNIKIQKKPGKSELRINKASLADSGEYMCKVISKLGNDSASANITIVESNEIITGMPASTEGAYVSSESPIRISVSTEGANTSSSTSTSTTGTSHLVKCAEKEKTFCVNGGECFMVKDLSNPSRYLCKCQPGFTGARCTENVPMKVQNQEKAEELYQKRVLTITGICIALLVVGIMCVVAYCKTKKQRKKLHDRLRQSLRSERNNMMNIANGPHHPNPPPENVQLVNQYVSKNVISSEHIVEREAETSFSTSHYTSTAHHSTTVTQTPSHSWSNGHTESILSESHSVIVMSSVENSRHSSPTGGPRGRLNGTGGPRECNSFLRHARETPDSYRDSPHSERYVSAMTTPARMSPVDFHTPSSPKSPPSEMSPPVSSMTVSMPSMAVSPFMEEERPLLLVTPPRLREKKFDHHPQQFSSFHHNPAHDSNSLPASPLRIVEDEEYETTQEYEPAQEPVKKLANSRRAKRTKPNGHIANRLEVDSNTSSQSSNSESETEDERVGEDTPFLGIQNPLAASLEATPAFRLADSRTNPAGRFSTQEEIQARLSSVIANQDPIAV
Neurogenic locus notch homolog protein 2 (Homo sapiens), sequence (Q04721 whole entry, looked up, canonical isoform): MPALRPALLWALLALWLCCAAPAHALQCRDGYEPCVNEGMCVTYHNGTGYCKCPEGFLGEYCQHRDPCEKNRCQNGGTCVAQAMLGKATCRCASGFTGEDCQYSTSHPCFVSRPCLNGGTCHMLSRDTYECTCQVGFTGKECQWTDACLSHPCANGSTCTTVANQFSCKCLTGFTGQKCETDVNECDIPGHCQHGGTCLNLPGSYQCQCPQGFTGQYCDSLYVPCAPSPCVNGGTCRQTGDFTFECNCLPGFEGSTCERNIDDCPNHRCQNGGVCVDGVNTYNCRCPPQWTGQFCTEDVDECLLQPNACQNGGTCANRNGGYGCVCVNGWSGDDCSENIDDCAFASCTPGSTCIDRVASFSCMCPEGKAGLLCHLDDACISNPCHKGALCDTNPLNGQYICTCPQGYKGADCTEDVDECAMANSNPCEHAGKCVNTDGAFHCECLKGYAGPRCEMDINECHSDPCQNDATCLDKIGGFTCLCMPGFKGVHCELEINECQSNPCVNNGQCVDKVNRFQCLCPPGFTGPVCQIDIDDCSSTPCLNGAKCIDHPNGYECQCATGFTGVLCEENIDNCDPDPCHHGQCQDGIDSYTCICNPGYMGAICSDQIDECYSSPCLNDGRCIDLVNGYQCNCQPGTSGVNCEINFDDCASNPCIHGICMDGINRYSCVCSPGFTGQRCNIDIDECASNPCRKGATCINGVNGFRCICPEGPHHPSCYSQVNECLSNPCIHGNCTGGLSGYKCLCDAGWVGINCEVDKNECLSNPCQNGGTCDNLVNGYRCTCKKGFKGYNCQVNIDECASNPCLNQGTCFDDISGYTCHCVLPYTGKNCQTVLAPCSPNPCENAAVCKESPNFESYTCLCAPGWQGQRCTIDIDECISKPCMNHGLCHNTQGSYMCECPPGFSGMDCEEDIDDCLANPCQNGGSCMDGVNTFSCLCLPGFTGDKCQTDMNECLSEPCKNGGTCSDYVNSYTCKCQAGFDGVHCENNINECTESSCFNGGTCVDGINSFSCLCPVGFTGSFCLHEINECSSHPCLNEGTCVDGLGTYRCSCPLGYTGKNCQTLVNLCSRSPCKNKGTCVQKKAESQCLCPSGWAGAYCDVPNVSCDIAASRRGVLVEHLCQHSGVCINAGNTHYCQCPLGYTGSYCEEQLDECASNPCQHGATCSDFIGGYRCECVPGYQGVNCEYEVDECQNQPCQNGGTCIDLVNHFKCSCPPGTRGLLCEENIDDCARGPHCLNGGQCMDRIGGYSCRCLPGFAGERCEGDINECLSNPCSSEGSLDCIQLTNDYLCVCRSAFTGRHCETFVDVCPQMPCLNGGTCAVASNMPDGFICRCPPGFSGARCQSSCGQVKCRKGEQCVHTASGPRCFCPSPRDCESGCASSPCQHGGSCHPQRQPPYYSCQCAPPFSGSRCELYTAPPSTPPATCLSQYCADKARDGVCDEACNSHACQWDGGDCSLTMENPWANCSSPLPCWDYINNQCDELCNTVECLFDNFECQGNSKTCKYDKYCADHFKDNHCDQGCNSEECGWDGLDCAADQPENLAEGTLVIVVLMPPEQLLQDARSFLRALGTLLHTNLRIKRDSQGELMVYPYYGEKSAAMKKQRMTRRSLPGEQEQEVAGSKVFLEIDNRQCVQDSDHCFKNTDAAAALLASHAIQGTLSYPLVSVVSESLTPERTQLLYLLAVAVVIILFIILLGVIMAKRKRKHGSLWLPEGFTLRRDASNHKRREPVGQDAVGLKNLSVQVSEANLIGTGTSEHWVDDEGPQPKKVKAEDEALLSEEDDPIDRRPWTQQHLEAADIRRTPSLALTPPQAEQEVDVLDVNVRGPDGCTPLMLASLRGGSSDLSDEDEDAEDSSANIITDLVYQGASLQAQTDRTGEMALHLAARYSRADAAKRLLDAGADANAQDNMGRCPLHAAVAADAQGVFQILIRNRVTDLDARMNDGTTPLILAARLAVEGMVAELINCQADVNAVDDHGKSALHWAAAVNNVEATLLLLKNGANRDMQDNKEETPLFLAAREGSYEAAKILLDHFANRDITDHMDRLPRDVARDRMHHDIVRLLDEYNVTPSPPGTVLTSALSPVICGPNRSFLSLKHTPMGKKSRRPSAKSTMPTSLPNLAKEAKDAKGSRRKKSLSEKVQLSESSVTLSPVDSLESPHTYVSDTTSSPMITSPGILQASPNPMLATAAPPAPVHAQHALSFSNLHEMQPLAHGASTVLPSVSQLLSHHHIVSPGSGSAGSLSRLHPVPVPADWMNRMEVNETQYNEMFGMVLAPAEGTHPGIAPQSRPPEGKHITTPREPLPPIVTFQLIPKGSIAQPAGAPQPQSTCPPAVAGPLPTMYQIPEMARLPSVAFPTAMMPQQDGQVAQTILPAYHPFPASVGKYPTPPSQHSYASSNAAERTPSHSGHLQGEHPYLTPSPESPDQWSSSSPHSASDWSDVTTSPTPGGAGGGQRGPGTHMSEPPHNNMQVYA

As for `C=CCC(OC(C)=O)[C@@H]1[C@@H](N(Cc2ccc(-c3ccccc3)cc2)C(=O)c2ccc(C)cc2)c2cc(OCCCO)ccc2N1C(=O)Cc1ccc(OC)cc1` (stereo not given in full), the composite z-score in [1] is -0.0305; in [2], 0.0667; in assay [3] it was -0.078; in assay [4] it was 0.27; in [5], -0.0045; in [6], -0.369. The composite z-score was -0.453 in assay [7]; 0.255 in assay [9]; -0.0994 in assay [10]; 1.1 in assay [11]; 0.178 in assay [15]; -0.166 in assay [17]. The composite z-score in [18] is 0.0438; in assay [19], 0.338; in assay [20], -0.109. Besides, the z-score was -1.32 (inactive) in [8]; -2.3 (inactive) in assay [12]; -1.13 (inactive) in assay [13]; -0.713 (inactive) in assay [14]; 1.26 (inactive) in assay [16].

`CN(C)CCCCCCNC(=O)[C@@H]1C[C@@H]2C(=O)NCC(=O)N2[C@@H]1c1cccc(OCCO)c1`: the composite z-score in assay [1] is -0.131; in assay [2], 1.37; in assay [3], 0.153; in [4] it was 0.816; in assay [5], 1.14; in [6], 0.346. Also, the composite z-score was 1.26 in assay [7]; 0.555 in [9]; 0.164 in [10]; 1.53 in [11]; 3.07 in assay [15]; 0.164 in assay [17]. Also, the composite z-score came out at 1.17 in assay [18], 1.03 in [19] and 0.0225 in [20]. Also, the z-score is 2.12 (inactive) in assay [8]; 0.116 (inactive) in assay [12]; -0.192 (inactive) in assay [13]; 0.191 (inactive) in [14]; 0.121 (inactive) in assay [16].

Consider `Cc1ccc(N2C(=O)c3ccccc3[C@@H](C(=O)NC(C)C)[C@@H]2c2ccc(CO)cc2)nc1`, for which the composite z-score in assay [1] was 0.675; in [2], -0.374; in [3], -0.0598; in assay [4] it was 0.079; in assay [5] it was -0.333; in assay [6] it was -0.318. For the same compound, the composite z-score in assay [7] was 1.27; in assay [9], -1.08; in [10], -0.0994; in assay [11], 0.528; in assay [15], 3.07; in [17] it was -0.0336. In addition, the composite z-score in assay [18] is -0.0751; in [19], -0.528; in assay [20], -0.115. In addition, the z-score was 0.822 (inactive) in assay [8]; -1.14 (inactive) in [12]; -0.958 (inactive) in assay [13]; -1.62 (inactive) in [14]; -0.113 (inactive) in assay [16].

`[N-]=[N+]=NCc1ccccc1[C@@H]1OC(c2ccc(OCCCO)cc2)=N[C@]1(Cc1ccccc1N=[N+]=[N-])C(N)=O`: the composite z-score was 0.209 in [1]; -0.523 in [2]; -0.156 in [3]; 0.385 in assay [4]; 1.66 in [5]; 2.08 in [6]. Moreover, the composite z-score in [7] is 1.27; in [9], 1.25; in assay [10] it was -0.0994; in [11], 1.55; in assay [15], 3.29; in [17] it was 0.361. Also, the composite z-score in [18] is 0.37; in [19], 1.04; in assay [20] it was 0.171. In addition, the z-score is 0.722 (inactive) in assay [8]; -0.0556 (inactive) in assay [12]; -1.33 (inactive) in [13]; -0.91 (inactive) in assay [14]; 0.43 (inactive) in assay [16].

For `CC(C)[Si]1(C(C)C)O[C@@H](c2ccccc2)c2cc(-c3ccc(-c4ccc(Cl)c(Cl)c4)o3)nc(CCc3ccccc3)c21`, the composite z-score in assay [1] was 0.662; in [2], -0.56; in [3], -0.16; in [4] it was -0.641; in [5], -0.868; in assay [6] it was -0.345. Moreover, the composite z-score is -0.314 in assay [7]; -0.363 in assay [9]; 0.269 in assay [10]; 0.324 in assay [11]; 0.883 in assay [15]; -0.126 in [17]. Besides, the composite z-score is -1.37 in [18], -1.78 in [19] and -0.248 in assay [20]. For the same compound, the z-score in assay [8] is 0.838 (inactive); in assay [12] it was 0.149 (inactive); in assay [13] it was -2.2 (inactive); in [14], 3.08 (inactive); in assay [16], -0.823 (inactive).
